The panel holds about 83,000 compounds, 20% with a hit somewhere; the sample as a whole holds those more often.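 A percent growth of 40 corresponds to 60% growth inhibition; 0 means no net growth; -100 means all cells died. Active threshold: below 10.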 Activity calls are given as the source filed them.
How the values were obtained:
Assay in all cases: NCI-60 one-dose screen, 48 h (100 = growth as untreated, 0 = no growth, -100 = all killed)
Conditions in all cases: 10 µM unless noted
HT29 colon = tested on: HT29 colon
SNB-75 CNS = tested on: SNB-75 CNS
SNB-19 CNS = tested on: SNB-19 CNS
U251 CNS = tested on: U251 CNS
SK-MEL-5 melanoma = tested on: SK-MEL-5 melanoma
UACC-62 melanoma = tested on: UACC-62 melanoma
LOX IMVI melanoma = tested on: LOX IMVI melanoma
SK-MEL-28 melanoma = tested on: SK-MEL-28 melanoma
SK-MEL-2 melanoma = tested on: SK-MEL-2 melanoma

Measured: growth

NC(=O)c1ccccc1NC(=O)c1ccccc1Cl
inactive: HT29 colon 118% | SNB-75 CNS 92.8% | SNB-19 CNS 98.4% | U251 CNS 106% | SK-MEL-5 melanoma 106% | UACC-62 melanoma 97.4% | LOX IMVI melanoma 106% | SK-MEL-28 melanoma 112% | SK-MEL-2 melanoma 129%

[O-]/[N+](=C\C=C\c1ccccc1)c1ccccc1
inactive: HT29 colon 102% | SNB-75 CNS 91.8% | SNB-19 CNS 96.8% | U251 CNS 98.8% | SK-MEL-5 melanoma 102% | UACC-62 melanoma 93.8% | LOX IMVI melanoma 96.8% | SK-MEL-28 melanoma 110% | SK-MEL-2 melanoma 100%

CCN(CC)c1ccc(N=Nc2cc(Cl)ccc2Cl)c(NC(=O)CCC(=O)O)c1
inactive: HT29 colon 111% | SNB-75 CNS 91.1% | SNB-19 CNS 110% | U251 CNS 94.7% | SK-MEL-5 melanoma 103% | UACC-62 melanoma 101% | LOX IMVI melanoma 99.1% | SK-MEL-28 melanoma 120%

O=C(Nc1ccc(Oc2ccc(NC(=O)Nc3ccc([N+](=O)[O-])cc3)cc2)cc1)Nc1ccc([N+](=O)[O-])cc1
active: HT29 colon 8.5% | SK-MEL-5 melanoma -76.1% | SK-MEL-2 melanoma -27.5%
inactive: SNB-75 CNS 42.6% | SNB-19 CNS 29.7% | U251 CNS 17.6% | UACC-62 melanoma 15.6% | LOX IMVI melanoma 12.4% | SK-MEL-28 melanoma 24.8%

COC(=O)[C@]1(C(C)C)N[C@H](c2cn(-c3ccccc3)nc2-c2ccccc2)[C@@H]2C(=O)N(c3ccc(Cl)cc3)C(=O)[C@@H]21
inactive: HT29 colon 98.1% | SNB-75 CNS 86.1% | SNB-19 CNS 99.1% | U251 CNS 97.4% | SK-MEL-5 melanoma 101% | UACC-62 melanoma 101% | LOX IMVI melanoma 92.1% | SK-MEL-28 melanoma 114% | SK-MEL-2 melanoma 86.9%

COc1ccc2[nH]c(-c3ccccc3)cc2c1
inactive: HT29 colon 102% | SNB-75 CNS 88% | SNB-19 CNS 93.4% | U251 CNS 107% | SK-MEL-5 melanoma 97% | UACC-62 melanoma 84.7% | LOX IMVI melanoma 105% | SK-MEL-28 melanoma 110% | SK-MEL-2 melanoma 101%

c1ccc(Nc2nnc(-c3cc(-c4cccnc4)n(-c4ccccc4)n3)s2)cc1
inactive: SNB-75 CNS 102% | SNB-19 CNS 102% | U251 CNS 69.5% | SK-MEL-5 melanoma 69.9% | UACC-62 melanoma 84.1% | LOX IMVI melanoma 69.8% | SK-MEL-28 melanoma 106% | SK-MEL-2 melanoma 96.5%
active: HT29 colon 3.7%

COc1ccc(-c2nn(-c3ccccc3)cc2/C=C2\SC(=S)N(CCc3ccc(O)cc3)C2=O)cc1
inactive: HT29 colon 101% | SNB-75 CNS 81% | SNB-19 CNS 93.6% | U251 CNS 90.5% | SK-MEL-5 melanoma 88.1% | UACC-62 melanoma 60.3% | LOX IMVI melanoma 72.9% | SK-MEL-28 melanoma 98.6% | SK-MEL-2 melanoma 95%

CCCCSc1cc(C)nc(N)n1
inactive: HT29 colon 103% | SNB-75 CNS 81% | SNB-19 CNS 99.4% | U251 CNS 93.8% | SK-MEL-5 melanoma 101% | UACC-62 melanoma 93.9% | LOX IMVI melanoma 92% | SK-MEL-28 melanoma 113% | SK-MEL-2 melanoma 93.4%

CCC(=O)Nc1ccccc1C#C/C=C\C#Cc1ccccc1C(F)(F)F
inactive: HT29 colon 47.9% | SNB-75 CNS 32.3% | SNB-19 CNS 66.4% | U251 CNS 34.9% | SK-MEL-5 melanoma 60.2% | UACC-62 melanoma 38.2% | LOX IMVI melanoma 56.1% | SK-MEL-28 melanoma 83.8% | SK-MEL-2 melanoma 12.4%

COc1cc2c(cc1OCCCCCn1c(-c3ccc(OCc4ccccc4)cc3)nc3cc(N4CCOCC4)ccc31)N=C[C@@H]1CCCN1C2=O
inactive: SNB-75 CNS 12.1% | SNB-19 CNS 34.7%
active: HT29 colon -13.7% | U251 CNS -24.4% | SK-MEL-5 melanoma -66.7% | UACC-62 melanoma -76.5% | LOX IMVI melanoma -29.7% | SK-MEL-28 melanoma -19% | SK-MEL-2 melanoma -40%

Cc1cc(C)n2nc(SCC(=O)Nc3sc4c(c3C(N)=O)CCC4)nc2n1
inactive: HT29 colon 123% | SNB-75 CNS 115% | SNB-19 CNS 102% | U251 CNS 99.3% | SK-MEL-5 melanoma 99% | UACC-62 melanoma 80.5% | LOX IMVI melanoma 105% | SK-MEL-28 melanoma 137% | SK-MEL-2 melanoma 65%

O=C(CSc1nnc(Nc2ccccc2)s1)NCCc1ccc(F)cc1
inactive: HT29 colon 105% | SNB-75 CNS 119% | SNB-19 CNS 100% | U251 CNS 105% | SK-MEL-5 melanoma 97.2% | UACC-62 melanoma 90% | LOX IMVI melanoma 99.8% | SK-MEL-28 melanoma 134% | SK-MEL-2 melanoma 66.2%

CCOC(=O)c1c2c(c(C)n1Cc1ccc(OC)cc1)-c1nc(N)ncc1CC2
inactive: HT29 colon 110% | SNB-75 CNS 103% | SNB-19 CNS 111% | U251 CNS 106% | SK-MEL-5 melanoma 110% | UACC-62 melanoma 87.3% | LOX IMVI melanoma 104% | SK-MEL-28 melanoma 112% | SK-MEL-2 melanoma 119%

O=C(Nc1ncc([N+](=O)[O-])s1)c1cccc([N+](=O)[O-])c1
inactive: HT29 colon 51.4% | SNB-75 CNS 30.3% | SNB-19 CNS 32.8% | U251 CNS 52% | LOX IMVI melanoma 52.1% | SK-MEL-28 melanoma 56.8% | SK-MEL-2 melanoma 16.9%
active: SK-MEL-5 melanoma -14.2% | UACC-62 melanoma 9.35%

COc1cc(/C=C/C(=O)Nc2cccnc2Nc2cc(OC)c(OC)c(OC)c2)cc(OC)c1OC
inactive: HT29 colon 94.3% | SNB-75 CNS 82.1% | SNB-19 CNS 96.5% | U251 CNS 91.3% | SK-MEL-5 melanoma 93.6% | UACC-62 melanoma 84.4% | LOX IMVI melanoma 101% | SK-MEL-28 melanoma 103% | SK-MEL-2 melanoma 96.4%

O=C1OCC/C1=C\OCCCO/C=C1\CCOC1=O
inactive: HT29 colon 105% | SNB-75 CNS 97.1% | SNB-19 CNS 104% | U251 CNS 99.6% | SK-MEL-5 melanoma 105% | UACC-62 melanoma 91% | LOX IMVI melanoma 98.8% | SK-MEL-28 melanoma 125% | SK-MEL-2 melanoma 104%

O=C(Cn1ccnc1)NC(c1ccccc1)c1ccccc1
inactive: HT29 colon 104% | SNB-75 CNS 73.4% | SNB-19 CNS 95.1% | U251 CNS 101% | SK-MEL-5 melanoma 99.8% | UACC-62 melanoma 89.7% | LOX IMVI melanoma 98% | SK-MEL-28 melanoma 98.2% | SK-MEL-2 melanoma 106%

Cc1nn(-c2ccccc2)c(Cl)c1C(CC(=O)c1ccc(Cl)cc1)CC(=O)c1ccc(Cl)cc1
inactive: HT29 colon 77% | SNB-75 CNS 86.8% | SNB-19 CNS 82.4% | U251 CNS 82.2% | SK-MEL-5 melanoma 89.7% | UACC-62 melanoma 82.4% | LOX IMVI melanoma 81.8% | SK-MEL-28 melanoma 112% | SK-MEL-2 melanoma 89.1%

CC1=NN(c2ccccc2Cl)C(=O)/C1=C\c1cn(S(=O)(=O)c2ccc(C)cc2)c2ccccc12
inactive: HT29 colon 122% | SNB-75 CNS 89.3% | SNB-19 CNS 114% | U251 CNS 103% | SK-MEL-5 melanoma 106% | UACC-62 melanoma 86.5% | LOX IMVI melanoma 97.4% | SK-MEL-28 melanoma 125% | SK-MEL-2 melanoma 114%

O=C(Nc1ccc(Nc2ccncc2)cc1)c1ccc(Nc2ccnc3ccc([N+](=O)[O-])cc23)cc1[N+](=O)[O-]
inactive: HT29 colon 103% | SNB-75 CNS 85.8% | SNB-19 CNS 29.6% | SK-MEL-5 melanoma 103% | UACC-62 melanoma 91.1% | LOX IMVI melanoma 21.1% | SK-MEL-28 melanoma 54.6% | SK-MEL-2 melanoma 82.2%
active: U251 CNS -46.1%

Cc1cc(NC(=O)Nc2cccc3ccccc23)no1
inactive: HT29 colon 108% | SNB-75 CNS 91.4% | SNB-19 CNS 105% | U251 CNS 93.6% | SK-MEL-5 melanoma 99% | UACC-62 melanoma 90.6% | LOX IMVI melanoma 95.9% | SK-MEL-28 melanoma 116% | SK-MEL-2 melanoma 101%

COc1cc(/C=C/c2nnc(-c3cc(-c4ccccc4)n[nH]3)o2)cc(OC)c1OC
inactive: HT29 colon 96.8% | SNB-75 CNS 67.4% | SNB-19 CNS 102% | U251 CNS 108% | SK-MEL-5 melanoma 84.5% | UACC-62 melanoma 92.9% | LOX IMVI melanoma 95.4% | SK-MEL-28 melanoma 87.9% | SK-MEL-2 melanoma 89.7%

ClC1=C(Cl)C(=C2C(Cl)=C(Cl)C(Cl)=C2Cl)C(Cl)=C1Cl
inactive: HT29 colon 96.2% | SNB-75 CNS 94.4% | SNB-19 CNS 105% | U251 CNS 103% | SK-MEL-5 melanoma 103% | UACC-62 melanoma 99.3% | LOX IMVI melanoma 97.9% | SK-MEL-28 melanoma 111% | SK-MEL-2 melanoma 95.8%

CN(C)CCCN1c2nc3ccccc3cc2Sc2cc3ccccc3nc21
inactive: SK-MEL-2 melanoma 13%
active: HT29 colon -88.6% | SNB-75 CNS 9.61% | SNB-19 CNS -56.1% | U251 CNS -84% | SK-MEL-5 melanoma -75.9% | UACC-62 melanoma -91.3% | LOX IMVI melanoma -100% | SK-MEL-28 melanoma -92.9%

O=C(Nc1ccc(C2=NCCCN2)cc1)Nc1ccc(C2=NCCCN2)cc1
inactive: HT29 colon 92.4% | SNB-75 CNS 94.5% | SNB-19 CNS 96.7% | U251 CNS 93.7% | SK-MEL-5 melanoma 69.7% | UACC-62 melanoma 87.7% | LOX IMVI melanoma 89.9% | SK-MEL-28 melanoma 86.9% | SK-MEL-2 melanoma 49%

O=C1c2ccccc2C(=O)c2c1cccc2-n1nnc2ccccc21
inactive: HT29 colon 106% | SNB-75 CNS 90.8% | SNB-19 CNS 104% | U251 CNS 99.8% | SK-MEL-5 melanoma 112% | UACC-62 melanoma 103% | LOX IMVI melanoma 100% | SK-MEL-28 melanoma 118% | SK-MEL-2 melanoma 79.3%

Cc1nc2c(O)cccc2cc1CO
inactive: HT29 colon 99.8% | SNB-75 CNS 78.2% | SNB-19 CNS 104% | U251 CNS 109% | SK-MEL-5 melanoma 98.5% | UACC-62 melanoma 94.6% | LOX IMVI melanoma 106% | SK-MEL-28 melanoma 139% | SK-MEL-2 melanoma 122%

COc1cc(NC(=O)c2cc3ccccc3cc2O)c(OC)cc1Cl
inactive: HT29 colon 64.8% | SNB-75 CNS 40.9% | SNB-19 CNS 16% | U251 CNS 13.1% | UACC-62 melanoma 24% | SK-MEL-28 melanoma 43.6%
active: SK-MEL-5 melanoma -41.9% | LOX IMVI melanoma 3.45% | SK-MEL-2 melanoma -17.2%

CCOC(=O)c1c(C)nc(C)c(C(=O)OCC)c1-c1cccnc1
inactive: HT29 colon 96.5% | SNB-75 CNS 81.7% | SNB-19 CNS 96.1% | U251 CNS 94.1% | SK-MEL-5 melanoma 97.5% | UACC-62 melanoma 105% | LOX IMVI melanoma 96.1% | SK-MEL-28 melanoma 119% | SK-MEL-2 melanoma 110%

COc1ccc(OC)c(NC(=O)c2cc3oc4ccccc4c3cc2O)c1
inactive: HT29 colon 100% | SNB-75 CNS 84% | SNB-19 CNS 92.7% | U251 CNS 120% | SK-MEL-5 melanoma 91.1% | UACC-62 melanoma 79.7% | LOX IMVI melanoma 109% | SK-MEL-28 melanoma 101% | SK-MEL-2 melanoma 96.1%
